Test results taken from PubChem BioAssay AID1159580 (chemical genetic matrix, 2015).
Several values for one entry are separate records, joined by “and”; a condition that tells them apart may be missing. Equal entries are not always repeated. Among all 5,500 compounds or so, about 2,000 (36%) were called active. About 18% were inconclusive and are not listed. Cut-off read from the data, not from the text of the source: active = normalized growth mostly below about 0.91 (no sharp cut-off); inconclusive = no clear call, values can overlap the other calls; inactive = mostly above about 0.92. Some of the results follow.

Experiment: chemical genetic growth profiling, strain panel (AID 1159580);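 note: tested at 20 µM; growth read once vehicle control cultures reached saturation at 30 °C; 1 = growth at the plate median or of vehicle wells; lower values mean less growth of the strain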
Details: growth OD

Measured: normalized growth

CCCCNC(=O)NS(=O)(=O)c1ccc(C)cc1
inactive: S. cerevisiae deletion strains, locus YJR075W, strain HOC1, active compounds read low 0.963 and 0.994 | S. cerevisiae deletion strains, locus YKL009W, strain mrt4, active compounds read low 0.953 | S. cerevisiae deletion strains, locus YKL068W, active compounds read low 0.98 | S. cerevisiae deletion strains, locus YKL085W, strain MDH1 (second series), active compounds read low 0.973 | S. cerevisiae deletion strains, locus YKL085W, strain MDH1, active compounds read low 0.973 | S. cerevisiae deletion strains, locus YKL160W, strain elf1, active compounds read low 1 | S. cerevisiae deletion strains, locus YKL190W, strain CNB1, active compounds read low 0.991 | S. cerevisiae deletion strains, locus YKR001C, strain vps1, active compounds read low 0.985 | S. cerevisiae deletion strains, locus YKR026C, strain gcn3, active compounds read low 0.999 | S. cerevisiae deletion strains, locus YKR091W, strain srl3, active compounds read low 1.01 | S. cerevisiae deletion strains, locus YLL001W, strain dnm1, active compounds read low 1.02 | S. cerevisiae deletion strains, locus YLL026W, active compounds read low 1.01 | S. cerevisiae deletion strains, locus YLL041C, strain sdh2, active compounds read low 1.01 | S. cerevisiae deletion strains, locus YLR027C, strain aat2, active compounds read low 1 | S. cerevisiae deletion strains, locus YLR039C, strain RIC1, active compounds read low 0.961 | S. cerevisiae deletion strains, locus YLR058C, strain SHM2, active compounds read low 0.991 | S. cerevisiae deletion strains, locus YLR102C, strain apc9, active compounds read low 0.985 | S. cerevisiae deletion strains, locus YLR113W, strain HOG1, active compounds read low 0.915 | S. cerevisiae deletion strains, locus YLR221C, strain rsa3, active compounds read low 0.952 | S. cerevisiae deletion strains, locus YLR258W, strain gsy2, active compounds read low 1.01 | S. cerevisiae deletion strains, locus YLR262C, strain YPT6 (second series), active compounds read low 0.984 | S. cerevisiae deletion strains, locus YLR262C, strain YPT6, active compounds read low 0.933 | S. cerevisiae deletion strains, locus YLR268W, strain sec22, active compounds read low 0.951 | S. cerevisiae deletion strains, locus YLR320W, strain mms22, active compounds read low 0.999 | S. cerevisiae deletion strains, locus YLR330W, strain CHS5, active compounds read low 0.986 | S. cerevisiae deletion strains, locus YLR342W, strain FKS1 (second series), active compounds read low 1.01 | S. cerevisiae deletion strains, locus YLR342W, strain FKS1, active compounds read low 1.02 | S. cerevisiae deletion strains, locus YLR357W, strain rsc2, active compounds read low 1.02 | S. cerevisiae deletion strains, locus YLR370C, strain arc18, active compounds read low 1.02 | S. cerevisiae deletion strains, locus YLR371W, strain rom2, active compounds read low 0.974 | S. cerevisiae deletion strains, locus YLR384C, strain iki3, active compounds read low 1.02 | S. cerevisiae deletion strains, locus YLR418C, strain cdc73, active compounds read low 1.01 | S. cerevisiae deletion strains, locus YML016C, strain PPZ1, active compounds read low 0.996 | S. cerevisiae deletion strains, locus YML032C, strain rad52, active compounds read low 0.983 | S. cerevisiae deletion strains, locus YML120C, strain ndi1, active compounds read low 1.03 | S. cerevisiae deletion strains, locus YML124C, strain tub3, active compounds read low 0.979 | S. cerevisiae deletion strains, locus YMR058W, strain fet3, active compounds read low 1.02 | S. cerevisiae deletion strains, locus YMR078C, strain ctf18, active compounds read low 0.969 | S. cerevisiae deletion strains, locus YMR125W, strain sto1, active compounds read low 1.02 | S. cerevisiae deletion strains, locus YMR129W, active compounds read low 1.01 | S. cerevisiae deletion strains, locus YMR205C, strain PFK2, active compounds read low 1.01 | S. cerevisiae deletion strains, locus YMR223W, strain ubp8, active compounds read low 1.01 | S. cerevisiae deletion strains, locus YMR231W, strain pep5, active compounds read low 1 | S. cerevisiae deletion strains, locus YMR263W, strain SAP30, active compounds read low 0.999 | S. cerevisiae deletion strains, locus YMR307W, strain GAS1, active compounds read low 1.01 and 1 | S. cerevisiae deletion strains, locus YNL067W, strain RPL9B, active compounds read low 0.992 | S. cerevisiae deletion strains, locus YNL071W, strain lat1, active compounds read low 1.01 | S. cerevisiae deletion strains, locus YNL128W, strain TEP1, active compounds read low 0.965 and 0.986 | S. cerevisiae deletion strains, locus YNL175C, strain NOP13, active compounds read low 1.01 | S. cerevisiae deletion strains, locus YNL183C, strain NPR1, active compounds read low 0.912 | S. cerevisiae deletion strains, locus YNL197C, strain WHI3, active compounds read low 1.01 | S. cerevisiae deletion strains, locus YNL209W, strain ssb2, active compounds read low 1.02 | S. cerevisiae deletion strains, locus YNL224C, strain SQS1, active compounds read low 0.995 | S. cerevisiae deletion strains, locus YNL233W, strain BNI4, active compounds read low 1 | S. cerevisiae deletion strains, locus YNL248C, strain rpa49, active compounds read low 1 | S. cerevisiae deletion strains, locus YNL250W, strain rad50, active compounds read low 0.998 | S. cerevisiae deletion strains, locus YNL271C, strain bni1, active compounds read low 0.991 | S. cerevisiae deletion strains, locus YNL298W, strain CLA4, active compounds read low 0.981 | S. cerevisiae deletion strains, locus YNL307C, strain MCK1, active compounds read low 0.978 | S. cerevisiae deletion strains, locus YNL322C, strain KRE1 (second series), active compounds read low 0.99 | S. cerevisiae deletion strains, locus YNL322C, strain KRE1, active compounds read low 0.992 | S. cerevisiae deletion strains, locus YNR049C, strain mso1, active compounds read low 1.01 | S. cerevisiae deletion strains, locus YNR052C, strain pop2, active compounds read low 0.98 | S. cerevisiae deletion strains, locus YOL006C, strain TOP1, active compounds read low 1.07 | S. cerevisiae deletion strains, locus YOL012C, strain htz1 1.12 | S. cerevisiae deletion strains, locus YOL147C, strain pex11, active compounds read low 0.981 | S. cerevisiae deletion strains, locus YOR001W, strain rrp6, active compounds read low 1.02 | S. cerevisiae deletion strains, locus YOR061W, strain CKA2, active compounds read low 1 | S. cerevisiae deletion strains, locus YOR069W, strain VPS5, active compounds read low 0.985 | S. cerevisiae deletion strains, locus YOR070C, strain gyp1, active compounds read low 1.01 | S. cerevisiae deletion strains, locus YOR080W, strain dia2, active compounds read low 1.02 | S. cerevisiae deletion strains, locus YOR083W, strain WHI5 (second series), active compounds read low 1.01 | S. cerevisiae deletion strains, locus YOR083W, strain WHI5, active compounds read low 0.998 | S. cerevisiae deletion strains, locus YOR106W, strain vam3, active compounds read low 1.04 | S. cerevisiae deletion strains, locus YOR136W, strain idh2, active compounds read low 0.998 | S. cerevisiae deletion strains, locus YOR144C, strain elg1, active compounds read low 0.992 | S. cerevisiae deletion strains, locus YOR184W, strain ser1, active compounds read low 1 | S. cerevisiae deletion strains, locus YOR231W, strain MKK1, active compounds read low 0.983 | S. cerevisiae deletion strains, locus YOR265W, strain rbl2, active compounds read low 1.01 | S. cerevisiae deletion strains, locus YOR270C, strain vph1, active compounds read low 1.04 | S. cerevisiae deletion strains, locus YOR290C, strain snf2, active compounds read low 0.998 | S. cerevisiae deletion strains, locus YOR316C, strain cot1, active compounds read low 0.979 | S. cerevisiae deletion strains, locus YPL051W, strain arl3, active compounds read low 0.999 | S. cerevisiae deletion strains, locus YPL055C, strain LGE1, active compounds read low 1.01 | S. cerevisiae deletion strains, locus YPL078C, strain atp4, active compounds read low 1.04 | S. cerevisiae deletion strains, locus YPL106C, strain sse1, active compounds read low 1.06 | S. cerevisiae deletion strains, locus YPL240C, strain hsp82, active compounds read low 1 | S. cerevisiae deletion strains, locus YPL241C, strain CIN2, active compounds read low 0.994 and 1 | S. cerevisiae deletion strains, locus YPL256C, strain CLN2, active compounds read low 0.945 | S. cerevisiae deletion strains, locus YPR119W, strain clb2, active compounds read low 0.986 | S. cerevisiae deletion strains, locus YPR141C, strain kar3, active compounds read low 0.979 | S. cerevisiae deletion strains, locus YPR163C, strain tif3, active compounds read low 0.979 | S. cerevisiae deletion strains, locus YPR167C, strain met16, active compounds read low 0.987 | S. cerevisiae deletion strains, strain wtn01, active compounds read low 0.969 | S. cerevisiae strains, strain wild type, active compounds read low 1
